Measured values from PubChem BioAssay AID449762 (Southern Research Specialized Biocontainment Screening …, 2010).
Out of some 330,000 compounds screened, about 1,900 (0.58%) were called active. About 4% were inconclusive and are not listed. Rule as the data show it: inconclusive = inhibition above about 70% without an active follow-up result; inactive = below that. The list is a sample of the results. Results with a measured potency or affinity are listed apart.

test: M. tuberculosis growth inhibition, HTS (AID 449762);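 also: bacterial growth assessed after seven days of incubation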; details: M. tuberculosis H37Rv growth inhibition, 7H9 media; at 25 µM; active compounds read high

Compound	inhibition
O=C(NC1CCN(S(=O)(=O)c2ccccc2F)CC1)c1ccco1	-8.86% (inactive)
COc1cccc(NC(=O)CN(C)C(=O)C2CC3C=CC2C3)c1 (stereo not drawn)	0.94% (inactive)
CCN(c1ccccc1)S(=O)(=O)c1ccc(Cl)c(NC(=O)CNCc2ccccc2OC)c1	-4.74% (inactive)
NS(=O)(=O)c1cccc(NC(=O)COc2ccc([N+](=O)[O-])cc2)c1	-1.48% (inactive)
O=C(NCc1ccc(F)cc1)C1(S(=O)(=O)c2ccc(Cl)cc2)CC1	-0.39% (inactive)
CN(C)c1ccc(C=C2C(=O)OC(C)(C(C)(C)C)OC2=O)cc1 (stereo not drawn)	0.2% (inactive)
COc1ccccc1/C=C1\N=C(C(C)(C)C)OC1=O	7.56% (inactive)
CC(C)Cn1c(NCCN(C)C)nc2c1c(=O)[nH]c(=O)n2C	-4.76% (inactive)
CCNc1nc2c(c(=O)[nH]c(=O)n2C)n1CC(C)C	-9.92% (inactive)
Cc1c(Cl)cccc1NC(=O)CSc1nnnn1C	1.96% (inactive)
CC(C)Oc1ccc(C(CCNCc2ccc(O)cc2)c2ccccc2)cc1 (stereo not drawn)	62.7% (inactive)
COc1ccc(C(CCNCc2ccc(N(C)C)cc2)C(C)C)cc1 (stereo not drawn)	10.7% (inactive)
CSc1ccc(CCNC(=O)c2cc(C)nn2-c2ccccc2)cc1	3.36% (inactive)
COc1ccc(NC(=O)CCNC(=O)c2ccccc2)cc1S(N)(=O)=O	-4.86% (inactive)
CC(=O)c1ccc(COC(=O)c2cc3ccccc3oc2=O)cc1	13.6% (inactive)
CCOC(=O)c1cc2c(ccc3ccccc32)oc1=O	52.8% (inactive)
COC(=O)c1ccc(COC(=O)c2cc3ccccc3oc2=O)cc1	15.8% (inactive)
CCOC(=O)c1cc2ccc(OC)cc2oc1=O	14% (inactive)
O=C(/C=C/c1ccccc1)N1c2ccccc2Sc2ccc(C(F)(F)F)cc21	25.3% (inactive)
COc1cccc(-n2c(CN3CCN(c4ccccn4)CC3)nc3ccc([N+](=O)[O-])cc3c2=O)c1	-0.01% (inactive)
COc1ccc(NC(=O)CSc2nc3c(c(=O)n2-c2ccc(C)cc2)SCC3)c(OC)c1	-1.52% (inactive)
Cc1ccccc1C(=O)NCCCNC(=O)c1cnccn1	4.01% (inactive)
COc1ccc(CCNC(=O)CNS(=O)(=O)c2cccs2)cc1OC	-11.3% (inactive)
CCOc1ccc(S(=O)(=O)NC(Cc2cnc[nH]2)C(=O)O)cc1 (stereo not drawn)	-6.37% (inactive)

Compound	inhibition
CC(=O)Nc1cccc(OCC(=O)Nc2ccc(F)cc2)c1	-11.2% (inactive)
C=CC(=O)Nc1cccc(Oc2ncnc3[nH]cc(-c4cnc5ccccc5c4)c23)c1	1.76% (inactive)
Cc1ccc(NC(=O)COC(=O)Cn2cnc3ccccc32)c(C)c1	5.43% (inactive)
Cc1cccc(Cn2cc(/C=C/[N+](=O)[O-])c3ccccc32)c1	-0.16% (inactive)
O=[N+]([O-])/C=C/c1cn(Cc2ccc(Cl)cc2)c2ccccc12	3.28% (inactive)
COc1cc(CN(CC2CCCO2)C(=O)c2cccs2)cc(OC)c1OC (stereo not drawn)	1.89% (inactive)
NC(=O)C1CC(=O)N(c2ccc(OCc3ccccc3Cl)cc2)C1 (stereo not drawn)	7.94% (inactive)
CC(C)Oc1ccc(N2CC(C(=O)Nc3ccccn3)CC2=O)cc1 (stereo not drawn)	10.3% (inactive)
O=C(OCc1ccccc1Cl)C1CC(=O)N(Cc2ccco2)C1 (stereo not drawn)	5.47% (inactive)
COc1ccc(COC(=O)C2CC(=O)N(Cc3ccc(C)cc3)C2)cc1 (stereo not drawn)	16.4% (inactive)
O=C(O)C1CC(=O)N(c2ccc(OCc3ccccc3Cl)cc2)C1 (stereo not drawn)	35.8% (inactive)
CCOc1ccc(N2CC(C(=O)Nc3ccccn3)CC2=O)cc1 (stereo not drawn)	12.2% (inactive)
O=C(COC(=O)c1ccc(Cl)nc1)NNC(=O)c1ccc(Cl)cc1	5.61% (inactive)
O=C(NCCC1=CCCCC1)c1cc(S(=O)(=O)N2CCOCC2)c(Cl)cc1Cl	2.93% (inactive)
CCc1ccccc1N(CC(=O)NCC1CCCO1)C(=O)CCC(=O)Nc1cc(C)on1 (stereo not drawn)	-3.22% (inactive)
COc1ccc(OC)c(S(=O)(=O)N2CCC(C(=O)Nc3cc(C)ccc3C)CC2)c1	-10.6% (inactive)
Cc1ccccc1C1C(C#N)=C2N=C(N)c3ccccc3N2C2=C1C(=O)CCC2 (stereo not drawn)	6.31% (inactive)
CCOC(=O)/C(=N\Nc1ccccc1)c1csc(Nc2ccc(C)cc2)n1	7.86% (inactive)
CCOC(=O)/C(=N\Nc1ccc(C(C)=O)cc1)c1csc(Nc2ccccc2)n1	-1.99% (inactive)
Cc1ccc(NC(=O)CN(C)C(=O)c2ccc3[nH]c4c(c3c2)CC(C)CC4)cc1 (stereo not drawn)	-5.07% (inactive)
O=C(OCc1ccc(Cl)cc1)c1cnccn1	31.1% (inactive)
O=C(c1ccccc1)c1ccc(COC(=O)c2cnccn2)cc1	18% (inactive)
COC(=O)CN(c1cccc(OC)c1)S(C)(=O)=O	1.45% (inactive)
CN(C)C(CNc1ncnc2sccc12)c1cccs1 (stereo not drawn)	-3.95% (inactive)

Compound	inhibition
CCOC(=O)c1sc2ncnc(NCc3ccco3)c2c1C	0.46% (inactive)
NC(=O)c1ccsc1NC(=O)COC(=O)Cc1c[nH]c2ccccc12	2.86% (inactive)
COc1ccc(/C=C2/SC(=O)N(CCNC(=O)CC(NC(C)=O)c3ccccc3)C2=O)cc1 (stereo not drawn)	-1.58% (inactive)
Cc1ccc(NC(=O)Cc2ccc(Cl)cc2)nc1	11.2% (inactive)
Cc1ccc(CC(=O)Nc2ccc(Cl)cn2)cc1	3.62% (inactive)
O=C(c1ccc(Cl)cc1)N1N=CCC1(O)c1ccc(Cl)cc1 (stereo not drawn)	2.13% (inactive)
C[C@H](NC(=O)c1[nH]cnc1C(=O)Nc1ccon1)c1ccccc1	-0.305% (inactive)
O=C(OCC(=O)N1CCN(C(=O)c2ccco2)CC1)c1cc(-c2ccc(Cl)c(Cl)c2Cl)nc2ccccc12	4.98% (inactive)
O=C(OCC(=O)N1CCN(C(=O)c2ccco2)CC1)c1cc(-c2ccco2)nc2ccccc12	6.06% (inactive)
COc1ccc(CN(C)C(=O)C(Cc2ccccc2)NC(=O)c2ccccc2)c(OC)c1 (stereo not drawn)	0.87% (inactive)
COc1cc(CN2CCC(n3nccc3NC(=O)CCCc3ccccc3)CC2)ccc1F	-1.97% (inactive)
CC1CCC/C(=N\NC(=O)Nc2ccccc2)C1 (stereo not drawn)	-3.97% (inactive)
CCC(C)(C)C1CCC(=NNC(=S)Nc2ccccc2)CC1 (stereo not drawn)	6.86% (inactive)
CCN(CC(=O)NCc1ccc(Cl)cc1)C(=O)c1ccc(S(=O)(=O)N(C)C)cc1	-8.9% (inactive)
Cc1ccc(N=C2C(=S)N(c3ccc(C)cc3)C(=N)N2/N=C/c2ccc(Cl)cc2)cc1	-4.74% (inactive)
N=C1N(/N=C/c2ccccc2)C(=Nc2ccccc2)C(=S)N1c1ccccc1	-15.3% (inactive)
CNC(=O)CSCc1cnn(-c2ccccc2)c1-n1cccc1	-0.17% (inactive)
Nc1ccc(S(=O)(=O)N2CCCC2C(=O)O)cc1 (stereo not drawn)	-7.07% (inactive)
Nc1nonc1C(=O)NCCNCc1ccccc1OCc1ccccc1F	2.36% (inactive)
Nc1nonc1C(=O)NCCNCc1cc(Br)ccc1OCc1ccccc1F	14.5% (inactive)
COc1ccc(N(CC(=O)NC2CC3CCC2C3)S(=O)(=O)c2ccc(C)c([N+](=O)[O-])c2)cc1 (stereo not drawn)	2.1% (inactive)
COc1cc(NC(=O)COc2ccc(-n3ccnc3)cc2)cc(OC)c1	38.6% (inactive)
O=C(COc1ccc(-n2ccnc2)cc1)Nc1cccc(Cl)c1	-3.44% (inactive)
Cc1ccc(C(=O)N2CCN(c3ccc([N+](=O)[O-])c(NCc4cccnc4)c3)CC2)cc1	0.99% (inactive)

Compound	inhibition
CC(C)(C)C(=O)/C=c1\[nH]c(=O)/c(=C\c2ccccc2F)s1	48.4% (inactive)
COc1cc(/C=c2\s/c(=C\C(=O)C(C)(C)C)[nH]c2=O)cc(OC)c1OC	69% (inactive)
O=C(Nc1c(C(=O)NCc2ccco2)cnn1-c1ccccc1)c1ccc(F)cc1	3.13% (inactive)
COc1ccc(C(=O)Nc2nnc(S(=O)(=O)Cc3ccccc3)s2)cc1	8.58% (inactive)
O=C(N/N=C/c1ccccc1)C(=O)N/N=C/c1ccccc1	2.46% (inactive)
O=C(CC1CCCC1)N1CCN(S(=O)(=O)c2ccc(F)cc2)CC1	-4.71% (inactive)
COC(=O)c1ccccc1NC(=O)COC(=O)CSc1nnc(N)s1	0.97% (inactive)
CC(C)(C)OC(=O)NCCCCCNC(=O)c1[nH]cnc1C(=O)Nc1ccon1	-5.82% (inactive)
COc1ccc(NC(=O)NCc2cccnc2)cc1OC	-5.2% (inactive)
COC(=O)Cn1nc(-c2ccccc2)c2ccccc21	31.4% (inactive)
COC(=O)Cn1nc(-c2ccccc2)c2ccccc2c1=O	65.5% (inactive)
Cc1ccccc1C(=O)N1CCC(C(=O)N(CC(C)C)c2c(N)n(CC(C)C)c(=O)[nH]c2=O)CC1	-6.17% (inactive)
COC(=O)[C@H](CCSC)NC(=O)NCc1cccs1	-7.69% (inactive)
Cc1cc(C)nc(N2CCC(C(=O)Nc3cccc(C(F)(F)F)c3)CC2)n1	-14.2% (inactive)
Cc1cccc(NC(=O)C2CCN(c3nccc(C)n3)CC2)c1	3.71% (inactive)
CCOC(=O)c1cn(CC)c2cc(Cl)c([N+](=O)[O-])cc2c1=O	9.8% (inactive)
CCCN1CCN(C2CCCCC2NS(=O)(=O)c2ccccc2)CC1 (stereo not drawn)	-5.87% (inactive)
OC(COC(c1ccc(F)cc1)c1ccc(F)cc1)CN1CCc2ccccc2C1 (stereo not drawn)	28.2% (inactive)
OC(COC(c1ccccc1)c1ccccc1)CN1CCc2ccccc2C1 (stereo not drawn)	4.67% (inactive)
CCOc1ccc(Oc2nc(NCC(C)C)nc(N(C)C)n2)nn1	-2.04% (inactive)
COC(=O)Cn1c(=O)oc2ccc(C)cc21	-1.52% (inactive)
